# Compound activity as filed in PubChem.
# The list is not random: actives were taken first. Their share in the collection is about 1.2%.
# RGS4-Gao reg – human RGS4-Galphao interaction regulation; P09471; Multiplexed bead flow cytometry, RGS4-Galphao binding; actives lie on both sides; binding response (% of control), % at 10 µM; 0.33% of 220,000 active; in the data active = binding response below about 49% or above about 150%; inactive = in between;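 also: fluorescent Galphao activated with aluminum fluoride binding bead-coupled RGS4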
# RGS16-Gao – regulators of human RGS16-Galphao interaction. bead-based flow cytometry RGS16-Galphao binding, fluorescence; actives lie on both sides. binding response (% of control), % at 10 µM. AID 1441. 0.38% of 220,000 active; call rule not given here;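 also: Galphao activated by GDP with aluminum fluoride before binding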
# Target sequence (O15492 whole entry, looked up): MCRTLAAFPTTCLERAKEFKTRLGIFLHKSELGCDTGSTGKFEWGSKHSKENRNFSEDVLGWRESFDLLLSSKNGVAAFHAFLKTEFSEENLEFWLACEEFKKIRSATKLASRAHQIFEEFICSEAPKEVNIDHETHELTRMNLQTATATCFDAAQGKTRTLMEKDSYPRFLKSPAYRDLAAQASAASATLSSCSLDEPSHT
# Target sequence (P09471 whole entry, looked up): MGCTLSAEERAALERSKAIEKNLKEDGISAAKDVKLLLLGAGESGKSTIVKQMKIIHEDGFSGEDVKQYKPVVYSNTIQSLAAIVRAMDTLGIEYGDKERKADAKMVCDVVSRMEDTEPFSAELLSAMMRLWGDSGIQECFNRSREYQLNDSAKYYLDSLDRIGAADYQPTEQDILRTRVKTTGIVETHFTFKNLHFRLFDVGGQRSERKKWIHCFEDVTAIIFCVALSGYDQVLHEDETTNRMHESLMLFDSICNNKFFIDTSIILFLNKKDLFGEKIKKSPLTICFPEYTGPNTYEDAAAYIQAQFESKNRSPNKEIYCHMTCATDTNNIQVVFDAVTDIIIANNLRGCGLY
# GSH fluor – GSH bead compound fluorescence profile; GSH beads flow cytometry, compound fluorescence 488/530 nm; active compounds read high; fluorescence (KMESF) at 10 µM; 0.25% of 190,000 active; AID 1776; in the data active = fluorescence above about 89;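 also: glutathione beads carrying GST-tagged Bcl family fusion proteins plus one bare bead set; values are compound well signal with DMSO vehicle wells as background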
# RGS8-Gao reg – human RGS8-Galphao interaction regulation. P09471. multiplexed bead flow cytometry, RGS8-Galphao binding; actives lie on both sides. response (percent of control binding), % at 10 µM. 0.34% of 220,000 active. AID 1423; in the data active = response below about 60% or above about 140%; inactive = in between;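 also: Galphao activated as the GDP aluminium fluoride complex binding bead-coupled RGS8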
# Avidin fluor – compound fluoresces at 488/530 nm on avidin beads; compound fluorescence 488/530 nm, flow cytometry; active compounds read high; fluorescence (KMESF) at 10 µM; 0.38% of 220,000 active; AID 1775; in the data active = fluorescence above about 47
# RGS7-Gao – human RGS7-Galphao interaction regulation | AID 1439 | binding response (% of control), % at 10 µM | Multiplexed bead flow cytometry, RGS7-Galphao binding; actives lie on both sides | 0.35% of 220,000 active | P09471; in the data active = binding response below about 49% or above about 150%; inconclusive = no clear call, values can overlap the other calls; inactive = in between;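 also: fluorescent Galphao held in activated GDP-AlF4 state binding bead-coupled RGS7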
# * marks the source's active call; other numbers are inactive results; ? = inconclusive; . = no result given.
SMILES,RGS4-Gao reg,RGS16-Gao,GSH fluor,RGS8-Gao reg,Avidin fluor,RGS7-Gao
Cc1cc(C)n2nc3nc(N4CCCC4)nc(-c4ccccc4)c3c2n1,104,97,9,102,58*,115
Cc1cc(NC(=O)CN2C(=O)NC(C)(c3ccc(OC(F)F)cc3)C2=O)no1 (configuration not stated),100,97,15,100,48*,110
COc1ccccc1N1CCN(C(=O)CCCCCn2c(=O)[nH]c3ccsc3c2=O)CC1,105,108,9,104,28,105
O=C(NCCOc1ccc2ccccc2c1)c1cncc(Br)c1,110,113,.,106,8,?
COc1ccc(C2SCC(=O)N2c2c(C)n(C)n(-c3ccccc3)c2=O)cc1 (configuration not stated),101,109,6,102,17,106
CCOC(=O)c1nn(-c2ccccc2)c(=O)cc1SC(C)C,103,134,25,108,21,102
O=c1[nH]c(SCc2nc3c(cnn3-c3ccccc3)c(=O)[nH]2)nc2ccccc12,101,102,9,99,18,99
O=C(CSCc1ccccc1)Nc1cccc(C(=O)Nc2ccc(C(=O)O)cc2)c1,102,102,19,99,53*,117
Cc1occc1C(=O)NN=C1C2CC3CC(C2)CC1C3,101,103,105*,101,8,100
CC(=O)Nc1ccc(S(=O)(=O)N2CCOCC2)cc1,78,88,140*,95,4,80
Cc1sc(NC(=O)c2cccs2)c(C(=O)OC(C)C)c1C,110,108,102*,106,5,105
Cc1ccc(-n2nnnc2SCC(=O)c2cc(C)n(CC3CCCO3)c2C)cc1 (configuration not stated),89,56,14,86,4,93
COCCCNC(=O)CSC1=Nc2ccccc2C2=NC(Cc3c[nH]c4ccccc34)C(=O)N12 (configuration not stated),102,108,24,102,7,104
COC(=O)c1ccccc1NS(=O)(=O)c1ccc(F)cc1,99,104,29,100,22,101
CN(Cc1nc(Cc2cccc(F)c2)no1)CC1CCOCC1,101,101,12,100,10,?
O=C(OCC(=O)N1CCOCC1)c1ccc2c(c1)OCCO2,32*,-154,12,42*,1,30*
CC(C)CNC(=O)COC(=O)c1cc(Cl)cc(Cl)c1N,93,99,265*,95,7,95
CCCCn1c(/N=C/c2ccc(N(C)C)cc2)nc2ccccc21,98,105,23,100,6,104
Cc1ccc(NC(=O)CN2C(=O)N/C(=C/c3cccn3-c3ccc(C(=O)O)cc3)C2=O)cc1,26*,7,4,28*,-5,-13*
O=S(=O)(NCc1ccccc1)c1ccccc1Br,103,97,.,102,.,?
COc1ccc(NC(=O)CSc2ccc(NC(C)=O)cc2)cc1S(=O)(=O)N1CCCCC1,136,105,23,100,74*,133
CC(C)(C)NC(=O)c1cccc(NC(=O)c2ccco2)c1,98,80,99*,90,4,95
CCOc1ccc(-n2c(-c3ccccc3)c[n+]3c2CCC3)cc1,96,100,20,100,10,?
COc1ccc(NS(=O)(=O)c2ccc3c(c2)CCO3)cc1,115,99,.,95,61*,?
Cc1nc([N+](=O)[O-])c(Br)n1CC(=O)c1ccc2ccccc2c1,98,104,38,101,50*,108
SMILES,RGS4-Gao reg,RGS16-Gao,GSH fluor,RGS8-Gao reg,Avidin fluor,RGS7-Gao
Cc1cc(C)n(-c2ncnc3sc(C)c(C)c23)n1,109,114,14,103,53*,105
COc1ccc(C2CC(=O)c3cnn(-c4nc(C)cc(C)n4)c3C2)cc1 (configuration not stated),102,106,15,104,16,102
CC(NC(=O)CCN1N=C(c2ccccc2)CCC1=O)c1ccc2c(c1)OCCO2 (configuration not stated),85,44,10,81,7,80
O=C1C(c2ccnc3ccccc23)=C(O)c2ccccc21,106,106,128*,104,4,106
CC(C)CNC(=O)c1cccc(NC(=O)C(C)Oc2ccccc2)c1 (configuration not stated),104,102,15,104,6,101
CC(C)C[C@@H](CSc1ccc(Br)cc1)N1CCN(CC(C)C)CCC1=O,101,105,.,101,7,?
Cc1ccc(C)c(-c2nc3cc(N)ccc3o2)c1,101,90,14,97,61*,106
CC(=O)N1CCC(N(C(=O)Nc2ccc(C)c(C)c2)C2CCCC2)CC1,103,106,18,101,47*,105
COc1ccc(OC)c(-c2c3cc(O)c(=O)cc-3oc3cc(O)c(O)cc23)c1,39*,17*,274*,36*,-3,4.7*
CCN(CC)CCCN=Cc1c(O)n(-c2ccccc2C)c(=O)c2ccccc12,95,98,.,100,8,?
O=C(C1CCCO1)N1CCN(Cc2c(O)ccc3ccccc23)CC1 (configuration not stated),104,101,16,100,61*,113
CN(Cc1ccccc1F)c1nc(-c2cccs2)nc2ccccc12,101,100,8,100,14,101
O=C(COC(=O)c1ccccc1Oc1ccccc1)NCc1ccco1,91,92,263*,101,7,97
COc1ccccc1N1CCN(C(=O)CN(c2ccc(C)c(C)c2)S(C)(=O)=O)CC1,103,115,268*,107,6,101
CCOC(=O)c1c(-c2ccccc2)oc2ccc(O)c(CN(C)C)c12,96,100,25,100,11,98
CC(=O)Nc1ccc(S(=O)(=O)N2C(=O)c3cccc4cccc2c34)cc1,101,109,.,101,12,?
CCOc1ccc2cc(C3CC(c4ccco4)=NN3S(C)(=O)=O)c(=O)[nH]c2c1 (configuration not stated),101,96,.,94,5,?
CSc1c[n+]2c(n1C)CCC2,106,108,11,101,52*,113
CN1CCN(c2ccc(Cl)cc2NC(=O)C2COc3ccccc3O2)CC1 (configuration not stated),96,111,264*,102,7,97
Cc1ccc(-n2c(CCc3nc4ccccc4[nH]3)n[nH]c2=S)cc1,103,109,12,101,10,103
Cc1ccc(Cl)cc1N1CCN(C(=O)c2cc3c(=O)[nH]c4ccccc4c3n2C)CC1,89,40,22,78,6,93
